# Results: PubChem BioAssay AID686978 (National Center for Advancing Translational Sciences (NCATS), 2013)
# The campaign covered roughly 420,000 compounds. About 64,000 (15%) were called active. Not shown: some 27% with an inconclusive outcome. Calls follow the shape of the dose curve; as a rule, active = well fitted inhibition curve with a large enough effect; inconclusive = small, poorly fitted or top-dose-only effect; inactive = flat fitted curve, though single readings scatter. The list is a sample of the results. Entries that show only a call come without a potency.
# Assay: qHTS for Inhibitors of human tyrosyl-DNA phosphodiesterase 1 (TDP1): qHTS in cells in absence of CPT; also: nearly all actives have a fitted effect of over 55% in size
# Conditions: DT40 Tdp1-/- hTDP1 cells, no CPT, ATP luminescence, 48 h; activity change, negative = growth inhibition: at 46.2 µM (top of the series)
# Procedure, shortened: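 Growth kinetics read by CellTiter-Glo luminescence after ≥48 hr at 37 °C. Cells: DT40 Tdp1-/- stably carrying human TDP1, 400 per well, compound exposure in the absence of CPT (DMSO vehicle).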
# Potency is read from the fitted curve at half-maximal effect.
SMILES,Potency,"activity change, negative = growth inhibition"
COc1cc(OC)cc(-c2nc3nc(C)c(CCC(=O)Nc4ccccc4)c(C)n3n2)c1,29.1 µM (active),
Cc1ccn(-c2cccc(-n3ccc(C)n3)n2)n1,inactive,
CCOCCC(=O)Nc1ccc2c(c1)c(=O)n(C)n2-c1ccc2ccccc2c1,5.8 µM (active),
CCC(Sc1nncn1C)C(=O)Nc1nnc(-c2ccc(Cl)cc2)s1 (stereo not drawn),inactive,
COc1ccccc1OCCOc1ccc(/C=C2\C(=N)N3N=C(C)SC3=NC2=O)cc1,inactive,
C=CCn1cc(Cl)cc(C(=O)Nc2ccccc2)c1=O,inactive,
CC1(C(=O)NS(=O)(=O)c2cccc(F)c2)CCN1C(=O)Cc1ccc(Cl)cc1Cl (stereo not drawn),inactive,
Cc1c(NC(=O)CSCc2ccccc2)cccc1C(=O)O,inactive,
COc1ccc(S(=O)(=O)N2CCN(c3ccc(F)cc3)CC2)cc1-c1noc(C)n1,inactive,
COc1ccccc1C(=O)N/C(=C/c1ccc2c(c1)OCO2)C(=O)Nc1cccc(C(=O)O)c1,inactive,
COc1cccc(N2C(=O)C3CCCN3C2c2ccc(F)cc2)c1 (stereo not drawn),inactive,
O=C(NC1CCC(O)CC1)c1ccc(S(=O)(=O)NCc2ccco2)cc1 (stereo not drawn),inactive,
N[C@@H](C(=O)O)c1ccc(P(=O)(O)O)cc1,inactive,
COc1ccccc1CN1CCC(CNC(=O)c2cnn(-c3ccccc3Cl)c2C2CCN(C(=O)OC(C)(C)C)CC2)CC1,8.2 µM (active),
CCN(CC)P(=O)(C(NC(=O)OC)C(F)(F)C(F)(F)C(F)(F)C(F)F)N(CC)CC (stereo not drawn),inactive,
COc1ccc(N(C(=O)c2cccnc2)S(=O)(=O)c2ccc(OC)c(OC)c2)cc1,inactive,
c1ccc(C[C@H]2CNCCN2CCC23CC4CC(CC(C4)C2)C3)cc1,10.3 µM (active),
O=C(CN1C(=O)NC2(CCCCCC2)C1=O)NC1CC1,inactive,
O=C(CCc1ccccc1F)N1CCN(c2ccccc2)CC1,inactive,
COCCn1c(=O)c(-c2cccc(F)c2)nc2cncnc21,inactive,
COc1ccc(-c2csc3nc(-c4ccccc4F)oc(=O)c23)cc1OC,16.4 µM (active),
COc1cc(/C=N/NC(=O)CNC(=O)c2ccncc2)ccc1OC(C)=O,inactive,
CCCCCC(=O)Nc1ccc(S(=O)(=O)Nc2ccc(Cl)nn2)cc1,inactive,
Cc1ccc(-c2nc(=N)sn2Cc2ccccc2)cc1,4.47 µM (active),
COc1cccc(-c2nc3cc(C)ccc3o2)c1,inactive,
COc1ccc(CCNC(=O)c2cnc3sc(N4CCCCCC4)nn3c2=O)cc1OC,8.2 µM (active),

SMILES,Potency,"activity change, negative = growth inhibition"
CCOCCCN(C)C1CCN(C(=O)c2oc3ccccc3c2NC(=O)COc2cccc(C)c2)CC1,inactive,
C/C(=N\NC(=O)CNc1cccc2ccccc12)c1ccc(Br)s1,8.2 µM (active),
CC(=O)C1=C(C)NC(=O)NC1c1cc(Br)ccc1OCC#N (stereo not drawn),inactive,
COc1ccc([C@H]2CC(=O)C=C(c3ccc(OC(F)(F)F)cc3)C2)cc1OC,16.4 µM (active),
COC(=O)Cc1cnc(NC(=O)CSc2nc(C(C)C)cc(=O)[nH]2)s1,inactive,
COc1cc(-c2n[nH]c(=S)n2Cc2ccccc2)cc(OC)c1OC,inactive,
Cc1cc(/C=C2\SC(=Nc3ccc(N4CCOCC4)cc3)N(C)C2=O)c(C)n1-c1cccnc1,inactive,
N=c1oc2ccccc2cc1C(=O)N/N=C/c1ccccc1,inactive,
O=C(COC(=O)c1cccnc1Cl)NC(=O)NC1CCCCC1,inactive,
CCC(=O)Nc1nnc(S(=O)(=O)N2CCCc3ccccc32)s1,inactive,
C[C@H]1CN([C@@H](C)CO)C(=O)CCCn2cc(nn2)CO[C@@H]1CN(C)S(=O)(=O)c1cccs1,inactive,
COc1ccc(S(=O)(=O)N2CCSCC2)cc1,inactive,
COCCn1c(C)cc(C(=O)CSc2nnc(C3CC3)n2C2CC2)c1C,inactive,
CCc1ccc(N2CC(C(=O)Nc3ccc(S(=O)(=O)Nc4nccs4)cc3)CC2=O)cc1 (stereo not drawn),inactive,
COc1cccc(NC(=O)N2C3CCCC2CC(NC(C)=O)C3)c1 (stereo not drawn),inactive,
O=C1CC(c2ccccc2)CC2=C1C(c1ccco1)n1nc(C(F)(F)F)nc1N2 (stereo not drawn),14.1 µM (active),
COc1ccc(CC(=O)N[C@@H]2c3cc(OC)c(OC)cc3C[C@H]2OCc2ccccc2)cc1,inactive,
CN(CC(=O)Nc1ccccc1[N+](=O)[O-])Cc1ccc(Br)cc1,inactive,
C=Cc1ccc(C(=O)N2CCCC(CCC(=O)N3CCN(c4ccccn4)CC3)C2)cc1 (stereo not drawn),inactive,
CCn1nccc1C(=O)Nc1ccc(Cl)c(Cl)c1,inactive,
Cn1c(SCC(=O)Nc2cccc(O)c2)nnc1-c1ccc(S(=O)(=O)N2CCOCC2)cc1,inactive,
Cc1[nH]c2c(C(=O)N3CCCC(CCC(=O)NCc4ccccc4F)C3)cccc2c1C (stereo not drawn),20.6 µM (active),
CC(C)CCNC(=O)CSc1nc2ccccc2nc1Cc1ccc(Cl)cc1,inactive,
Cc1ccc(Nc2nc3ccccc3nc2-n2nc(C)cc2C)c(Cl)c1,inactive,
COc1ccc(Cl)cc1NC(=O)CSc1nc2ccccc2c2nc(-c3ccccc3)nn12,inactive,
CCN(CC)c1ccc(C2C(C(N)=O)=C(C)Nc3nc(SCc4ccccc4)nn32)cc1 (stereo not drawn),inactive,

SMILES,Potency,"activity change, negative = growth inhibition"
CC(C)c1cc(CN2CCOCC2)cc(C(C)C)c1O,inactive,
Cc1cc(C)cc(NC(=O)C2CCN(c3nc(C)cc(C)n3)CC2)c1,inactive,
COc1ccccc1/C=C/c1nc(C#N)c(NC(C)c2ccccc2)o1 (stereo not drawn),16.4 µM (active),
CC(C)CC(=O)c1c[nH]c(C(=O)NCc2ccccc2)c1,inactive,
O=C(CNC(=O)N1CC(=O)Nc2ccccc21)Nc1ccc(Br)cc1F,inactive,
CCCCC/C=C\CC1OC1CCCCCCCC(=O)O (stereo not drawn),,-12.2% [at 0.628 µM] (inactive)
CCCN(CCC)C(=S)Nc1cc(C(=O)OC)ccc1C(=O)OC,18.4 µM (active),
Cc1cc(C)cc(NS(=O)(=O)c2ccc(-c3cc(C)no3)s2)c1,2.59 µM (active),
Cc1ccc(S(=O)(=O)NCCc2nnc3ccc(SCc4cccnc4)nn23)cc1,inactive,
COc1cc(OC)cc(C(=O)NNC(=O)Cc2cccs2)c1,inactive,
CC1(C(=O)NS(=O)(=O)Cc2cccc(Cl)c2)CCN1C(=O)Cc1ccccc1 (stereo not drawn),inactive,
COc1ccc(C(=O)NCC(c2ccc(N(C)C)cc2)N2CCc3ccccc32)c(OC)c1 (stereo not drawn),20.6 µM (active),
C=CCNC(=O)c1csc(-c2ccccc2)n1,inactive,
Cc1ccc(S(=O)(=O)CCC(=O)OCC(=O)N(C)C2CCS(=O)(=O)C2)cc1 (stereo not drawn),inactive,
O=S(=O)(NC1CCCC1)c1ccc(-n2cnnn2)cc1,inactive,
O=C(NCC(=O)N1CCC2(CC1)NCCc1[nH]cnc12)c1ccc(Br)cc1,inactive,
O=C(O)COCC(=O)NCc1csc2ccc(Cl)cc12,inactive,
CCc1ccc(N2CC(O)=C(c3nc4ccccc4c(=O)[nH]3)C2=N)cc1,14.6 µM (active),
CCC(=O)NC(Nc1cc(C)ccn1)(C(F)(F)F)C(F)(F)F,inactive,
O=C(COC(=O)/C=C/c1ccc(Br)o1)Nc1cccc(S(=O)(=O)N2CCOCC2)c1,inactive,
COCCN1CCn2c(nc3cc(NS(C)(=O)=O)ccc32)C1,inactive,
CCCC(C)n1[nH]c(=O)c2c(C)cc(C)nc21 (stereo not drawn),inactive,
COC(=O)c1sc(C(F)(F)F)c(-c2ccccc2)c1S(=O)(=O)N(C)C,inactive,
O=C(CCc1ccccc1)Nc1ccnn1C1CCN(Cc2ccc(OCCO)cc2)CC1,inactive,
Clc1ccc(Cl)c(Oc2ccc(Oc3nc(Cl)ccc3Cl)cc2)n1,inactive,
O=C(NC1CCCCC1)c1cc([N+](=O)[O-])ccc1N1CCOCC1,inactive,

SMILES,Potency,"activity change, negative = growth inhibition"
COC(=O)C1(S(=O)(=O)C2(C(=O)OC)CCCC2)CCCC1,inactive,
CC(C)CC1(C)NC(=O)N(CC(=O)Nc2ccc3c(c2)OCCO3)C1=O (stereo not drawn),inactive,
O=C(NNS(=O)(=O)Cc1ccccc1)c1ccc([N+](=O)[O-])cc1,inactive,
CCCCCCc1cc2cc(-c3nnc(-c4ccccc4)o3)c(=O)oc2cc1O,20.6 µM (active),
COc1ccc(OC)c(-n2nnc3c(sc4nc(C)c(Br)c(C)c43)c2=O)c1,inactive,
CC(C)c1ccc(/C=C/C(=O)NNC(=O)c2cccnc2)cc1,inactive,
Cn1cnc(S(=O)(=O)N2C[C@@H](O)COC[C@@H]3O[C@H](CC(=O)NC4CCC4)CC[C@H]32)c1,inactive,
CC(CN1CCCCC1)c1ccccc1 (stereo not drawn),inactive,
CC1(C)C2CC[C@]3(C)C(CC=C4[C@@H]5C[C@@](C)(CO)CC[C@]5(C(=O)O)CC[C@]43C)[C@@]2(C)CC[C@@H]1O (stereo partly drawn),inactive,
CC1=C(C(=O)OC2CCCCC2)C(c2cccnc2)n2ncnc2N1 (stereo not drawn),20.6 µM (active),
CN(C)S(=O)(=O)c1ccc(Cl)c(NC(=O)COC(=O)CC(NC(N)=O)c2ccc(Cl)cc2)c1 (stereo not drawn),inactive,
Cn1c(CNC(=O)C(C)(C)C)nc2ccccc21,inactive,
Cc1cc2c(cc1C)[n+](C)cn2CC(O)COCC1CC=CCC1 (stereo not drawn),1.84 µM (active),
Cc1cccc(N(Cc2ccccc2)C(=O)c2cc(S(=O)(=O)N3CCOCC3)ccc2F)c1,18.4 µM (active),
COc1cccc(NC(=O)CC(c2ccc(OC(C)C)cc2)c2ccccc2OC)c1 (stereo not drawn),11.6 µM (active),
CCOC(=O)/C(C#N)=C/c1cn(CCC(=O)O)nc1-c1ccc(Br)cc1,inactive,
CCCNC(=O)C1(C)CCN(C(=O)c2cc(F)ccc2C)C1 (stereo not drawn),inactive,
CCc1ccc(N(CC(=O)Nc2sc3c(c2C(=O)OC)CCCC3)S(C)(=O)=O)cc1,23.1 µM (active),
Cc1ccccc1CNC(=O)CCC(=O)N1Cc2ccccc2Oc2ncccc21,inactive,
CCOCC(=O)NCc1ccc2c(c1)cc(C)n2C,inactive,
CSc1nc2sc3c(c2c(=O)[nH]1)CCc1ccccc1-3,inactive,
COc1cccc(CNc2nc3nc4c(c(=O)n3[nH]2)CCC4)c1,inactive,
Cc1ccc2nc(COc3cccc(NC(=O)c4cccc(Cl)c4)c3)cc(=O)n2c1,inactive,
COc1ccc(CCNC(=O)CCc2ccccc2O)cc1OC,inactive,
OC(c1nc2ccccc2[nH]1)C(O)C(O)C(O)c1nc2ccccc2[nH]1 (stereo not drawn),inactive,
